S aureus QS inh: S. aureus quorum sensing inhibition; S. aureus RN6390 RNAIII-GFP reporter, AIP-induced, flow cytometry 3 h; inhibition, % at 2 µM; 24,000 tested, 0.3% active; AID 527;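 active = share of bacteria positive for the green fluorescent reporter and its mean brightness both inhibited by 50% or more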
26S disassembly: blocks ATP-dependent breakdown of the yeast 26S proteasome; AID 751; inhibition of disassembly, % (concentration not given with the values); anti-FLAG beads, GFP-proteasome disassembly, flow cytometry; 24,000 tested, 0.2% active;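 active = inhibition of disassembly above about 33%, limit read from the data; inconclusive = likely self-fluorescent, control bead median signal at least 40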;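 also: higher percent means more bead fluorescence retained so stronger block of disassembly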
A number is an active result; – = inactive; ? = inconclusive; · = no result given. An excerpt weighted towards active compounds, which were near 0.38% of everything screened.

SMILES	S aureus QS inh	26S disassembly
COc1ccc(N2CCN(CCNC(=O)CCS(=O)(=O)c3cccc4nsnc34)CC2)cc1	–	–
CCNC(=O)CC1C(=O)N(c2ccccc2)C(=O)N1Cc1ccc(OC)cc1 (centres undefined)	–	–
O=C(O)CSCCC(=O)Nc1ccc(F)cc1	–	–
Cc1noc(C)c1S(=O)(=O)N1CCC(C(=O)N2CCN(c3ccccc3Cl)CC2)CC1	–	–
O=C(NCc1ccco1)C1CCCN(S(=O)(=O)c2cccc3cccnc23)C1 (centres undefined)	–	–
Cc1noc(C)c1S(=O)(=O)N1CCC(C(=O)N2CCN(C(=O)c3ccco3)CC2)CC1	–	–
O=C1CC(c2cccc(Cl)c2)CC(O)=C1C=NCCCO (centres undefined)	–	–
Cc1nn(-c2ccccc2)c2sc(-c3n[nH]c(=S)o3)cc12	60	–
COC(=O)C1C(=O)C2=C(CC1C)NC(C)=C(C(=O)OC1CCCCC1)C2c1ccc(N(C)C)cc1 (centres undefined)	54	–
Cc1cc(Nc2cccc(C)c2C)n2nc(C)nc2n1	–	–
CCc1ccc(NC(=O)c2cc(-c3ccco3)on2)cc1	–	–
CSc1nnc2n(CCc3ccccc3)c(=O)c3c4c(sc3n12)CCCC4	–	–
O=C(Nn1nnnc1Nc1ccccc1)C12CC3CC(CC(C3)C1)C2	–	–
Cn1cc(/C=N/n2cnc3sc4c(c3c2=O)CCCC4)c2ccccc21	68	–
COc1ccc(N(CC(=O)N2CC=C(c3ccccc3)CC2)S(=O)(=O)c2c(C)noc2C)cc1	–	–
COC(=O)CSc1nnc(CNC(=O)c2ccco2)n1-c1ccc(F)cc1	–	–
O=C(CCCn1c(=S)[nH]c2cc3c(cc2c1=O)OCO3)N1CCc2ccccc2C1	66	–
CC(=O)N1CCc2cc(S(=O)(=O)CCC(=O)Nc3c(C)n(C)n(-c4ccccc4)c3=O)ccc21	–	–
Cc1nn(-c2ccccc2)c(OC(=O)c2cccs2)c1S(=O)(=O)c1ccccc1	53	–
CC(=O)Nc1sc2c(c1C#N)CCCCC2	–	–
CCn1cc(C(=O)NCCCN2CCC(C)CC2)c2cc(OC)c(OC)cc2c1=O	–	–
O=C(CCCNS(=O)(=O)c1cccc2nsnc12)NC1CCCCC1	–	–
CC1CCN(CCCNC(=O)Cc2c(C(=O)O)n(C)c3ccccc23)CC1	–	–
Nc1cc(OC(=O)c2cccs2)nn1S(=O)(=O)c1ccccc1	–	–
CC(C)Cc1cc(C(=O)Nc2sc3c(c2C#N)CCCC3)no1	55	–
SMILES	S aureus QS inh	26S disassembly
COc1ccc(-c2oc3ncn(CCN4CCOCC4)c(=N)c3c2-c2ccc(OC)cc2)cc1	53	–
COc1ccccc1CNC(=O)C1CCCN1S(=O)(=O)c1cccc2cccnc12 (centres undefined)	–	–
COc1ccc(-c2nc(C#N)c(NCCCN3CCOCC3)o2)cc1	–	–
CCc1ccc(N/C(SCc2cccc(F)c2)=C(/C#N)C(=O)NCc2ccco2)cc1	65	–
O=C(CN1C(=O)CCSc2ccccc21)Nc1ccc2c(c1)OCCO2	–	–
Cn1c(=O)c2c3c(sc2n2c(SCc4ccccc4)nnc12)CCCC3	64	–
COc1cccc(C2C3=C(CCCC3=O)Nc3nc4ccccc4n32)c1OC (centres undefined)	–	–
CC(C)N1C(=O)CCC1C(=O)NCc1ccccc1Cl (centres undefined)	–	–
COC(=O)c1ccc2c(c1)N(Cc1nc(-c3cccc(Cl)c3)oc1C)C(=O)C1CCCN21 (centres undefined)	–	81
N#Cc1nc(COc2ccccc2F)oc1NCc1ccc(F)cc1	–	–
Cc1ccc(-c2nc(CS(=O)CC(=O)NCCC(C)C)c(C)o2)cc1 (centres undefined)	–	–
COc1ccc(-c2cc3nc(C)cc(C)n3n2)c(OC)c1	–	–
Cc1noc(/C=C/N(C)C)c1S(=O)(=O)N1CCN(c2ccccc2)CC1	–	–
COc1ccc(CCNC(=O)C2CCN(Cc3nc(-c4ccc(Cl)cc4)oc3C)CC2)cc1OC	–	–
O=C(CCCn1c(=S)[nH]c2cc3c(cc2c1=O)OCO3)N1CCN(c2ccccc2)CC1	–	–
Cc1cc(C(=O)Nc2sc3c(c2C#N)CCCC3)no1	–	–
O=C(O)CCc1nnc2n(Cc3ccc(F)cc3)c(=O)c3ccccc3n12	–	–
O=C(NCc1ccc2c(c1)OCO2)c1nnc(Cc2ccc(Cl)cc2)o1	–	–
Cc1nn(C(C)(C)C)c(OC(=O)C2CCCC2)c1S(=O)(=O)c1ccccc1	89	–
Cc1ccc(C)c(N2CCN(S(=O)(=O)c3c(C)noc3/C=C/N(C)C)CC2)c1	–	49
COc1ccc(CCNc2oc(COc3ccccc3F)nc2C#N)cc1	–	48
Cc1noc(/C=C/c2ccco2)c1S(=O)(=O)N1CCC(C(=O)N2c3ccccc3CC2C)CC1 (centres undefined)	–	105
CC(NC(=O)Cc1cccs1)C(c1cccs1)N1CCOCC1 (centres undefined)	–	–
Cc1noc(/C=C/c2ccco2)c1S(=O)(=O)N1CCC(C(=O)N(C)Cc2ccccc2)CC1	–	46
N#Cc1c(NC(NC(=O)c2ccco2)C(=O)c2ccccc2)sc2c1CCCC2 (centres undefined)	84	–
SMILES	S aureus QS inh	26S disassembly
Cn1c(=O)n(CCN2CCOCC2)c(=O)c2c1nc1n2CCN1c1ccccc1	–	–
O=C1CS/C(=N\C(=O)N2c3ccccc3Sc3ccccc32)N1	87	–
O=C(CN1C(=O)CC(c2ccco2)Sc2ccccc21)Nc1ccc2c(c1)OCCO2 (centres undefined)	83	–
CCCNC(=O)NC(C(=O)OC)C12CC3CC(CC(C3)C1)C2 (centres undefined)	–	–
Cc1ccc(C(=O)N2CCCC(c3nc4c(nnn4Cc4ccccc4)c(=O)[nH]3)C2)cc1 (centres undefined)	–	–
CC1CCN(c2nc3c(c(=O)[nH]c(=O)n3C)n2CCSc2ncccn2)CC1	–	–
O=C1CSC(=Nc2ccccc2)N1	–	·
COc1ccccc1N1CCN(c2nc3ccccc3nc2C(C#N)C(=O)OC(C)C)CC1 (centres undefined)	–	–
Cc1cccc(N2C(=N)SCC2=O)c1C	–	·
O=c1c2cc3c(cc2[nH]c(=S)n1Cc1ccco1)OCO3	–	–
Cc1ccc(S(=O)(=O)c2c(C)nn(C(C)(C)C)c2OC(=O)C2CCCC2)cc1	–	–
CCN1CCN(C(=O)C2CCN(Cc3nc(-c4cccc(Cl)c4)oc3C)CC2)CC1	–	–
Cn1cc(C2NC(=O)c3c(sc4c3CCCC4)N2)c2ccccc21 (centres undefined)	–	?
O=C(c1csc2c1CCCCC2)N1CCN(c2ncccn2)CC1	–	–
CCOc1ccc(N(CC(=O)N2CC=C(c3ccccc3)CC2)S(=O)(=O)c2c(C)noc2C)cc1	53	–
CC1CN(c2nc3ccccc3nc2C(C#N)C(=O)OC2CCCCC2)CC(C)O1 (centres undefined)	61	–
CC1=C(C(N)=O)C(c2ccncc2)n2nc(-c3ccccc3Cl)nc2N1 (centres undefined)	–	–
COC(=O)C1C(=O)C2=C(CC1C)NC(C)=C(C(=O)OCCOc1ccccc1)C2c1ccc(C)o1 (centres undefined)	–	–
COC(=O)c1ccc2c(c1)N(Cc1nc(-c3ccc(Cl)cc3)oc1C)C(=O)C1CCCN21 (centres undefined)	–	138
Cc1nn(-c2ccccc2)c2sc(C(=O)N3CCOCC3)cc12	–	–
